# Experimental data taken from ChEMBL document CHEMBL3988442, “University of Dundee, Small-Polar-MMV Screening Library” (2021).
# About 950 (1.4%) of roughly 69,000 compounds showed an effect of 50% or more. What follows is part of a selection rich in strong results, with near analogues and random picks from the rest.
# Test system: Mycobacterium tuberculosis
# Assay: Cornell M. t heat shock assay; note: in the data most compounds retested in dose-response had high values
# Assay type: functional, organism-based
# Set-up: dose or concentration left out as unconfirmed
row,Compound,Percent Effect [%]
1,O=C(CCNc1ncccn1)NCc1csc(Br)c1,2.477
2,O=c1cc(CN2CCCC2)nc2n1CCCN(CC1CC1)C2,59.59
3,Cc1cnccc1-c1cnn(CCNC(=O)C(C)(C)C)c1C1CC1.Cl,-19.45
4,CN(C)CCN1CCCC12CCCN(C(=O)c1cccnc1)C2.O=C(O)C(F)(F)F.O=C(O)C(F)(F)F (configuration not stated),-7.014
5,Cc1cc(N2CCOCC2)ccc1NC(C)c1nc(C(C)C)no1 (configuration not stated),45.07
6,Fc1cccc(CN2CCC(c3noc(-c4cnccn4)n3)CC2)c1F,-19.36
7,Cc1nc(C2CCCN2CCc2ccccn2)no1 (configuration not stated),-5.804
8,CSCC[C@@H](CO)Nc1ccc(-c2nc(-c3ccccc3C)no2)cn1,-15.48
9,Cc1nnc(N2CCCC3(CN(Cc4cnn(C)c4)CCO3)C2)o1.O=C(O)C(F)(F)F.O=C(O)C(F)(F)F (configuration not stated),-20.31
10,CCn1nc(C)c2nc(C(C)C)nc(NCCc3ccc(O)cc3)c21,-11.29
11,Cc1cc(CN(C)CCC(O)c2ccccc2)nn1C (configuration not stated),0.01185
12,Cc1ccc(N2CCC3(CC2)CNC(=O)CO3)nn1.O=C(O)C(F)(F)F,-15.23
13,Cc1cc(NCCCNS(C)(=O)=O)nc2ccccc12,-11.41
14,CN(Cc1cncnc1)[C@@H]1CN(C(=O)c2ccco2)[C@@H]2CCCO[C@H]12.O=C(O)C(F)(F)F,50.13
15,CN(C)CCO[C@@H]1CC[C@H]2[C@H]1OCCN2C(=O)COc1ccccc1.O=C(O)C(F)(F)F,10.1
16,Cc1noc(C)c1CN1C(=O)[C@H]2CC[C@@H]1CN(Cc1cccnc1N)C2,4.913
17,Cc1nn(C)cc1CN1CCCCCC1c1ccccc1Cl (configuration not stated),-8.916
18,Cc1nc(CN2CCC3(CCCN(Cc4cccnc4)C3)C2=O)cs1.O=C(O)C(F)(F)F.O=C(O)C(F)(F)F.O=C(O)C(F)(F)F (configuration not stated),-21.24
19,CCC(CN1CCOCC1)n1cncc1-c1ccc2c(c1)CCN2CC.Cl (configuration not stated),100.9
20,CCOC(=O)N1CCN(C(=O)c2cc(-c3ccccc3F)on2)CC1,9.54
21,Cc1csc(NCC(=O)c2c[nH]c3ccccc23)n1.I,13.99
22,Cc1cccc(CN2CCc3nnc(CN4CCCC4=O)n3CC2)n1.O=C(O)C(F)(F)F,-34.57
23,CCOC(=O)CSc1nnc([C@@H](N)C(C)C)o1.Cl,-3.757
24,Cc1ccc(CN(CCCO)Cc2nc3ccccc3[nH]2)s1,-17.57

row,Compound,Percent Effect [%]
1,CC(C)N(C)Cc1nnc2n1CCCN(c1ncccn1)C2.O=C(O)C(F)(F)F,11.35
2,CCOCC1CN(Cc2cnn(C)c2)Cc2nn(CC3CC3)cc21.O=C(O)C(F)(F)F (configuration not stated),2.131
3,CCOc1ccc(CNCC(O)c2ccccc2)cc1Cl.Cl (configuration not stated),35.2
4,O=C(O)C(F)(F)F.c1cnc(N2CCC3(CCCN(Cc4ccncc4)C3)CC2)nc1,-2.214
5,O=S1(=O)C[C@@H]2[C@H](C1)N(Cc1cc(Cl)cc(Cl)c1)CCN2CCO,-5.541
6,O=c1[nH]c(CCN2CCCC2Cn2cncn2)nc2ccccc12 (configuration not stated),48.51
7,Cc1ccc(CN2CCC3(C2)C(=O)N(CC(N)=O)c2ccccc23)s1 (configuration not stated),-35.1
8,O=C(O)C(F)(F)F.O=C1N(Cc2cccnc2)CCC12CCCN(c1ncc(F)cn1)C2 (configuration not stated),4.445
9,CCCOc1ccc(CNc2cncc(-n3cccn3)n2)cc1,63.69
10,Cc1ccsc1CN1C[C@@H]2COC[C@]2(COCC(=O)N(C)C)C1.O=C(O)C(F)(F)F,-23.94
11,O=C(Cn1cccnc1=O)NC(Cc1cccs1)c1ccccn1 (configuration not stated),-7.839
12,O=C(O)CCC(=O)N1CCC(c2noc3cc(F)ccc23)CC1,69.92
13,Cl.NC(=O)COc1ccc(CNCc2ccc(F)cc2)cc1,-18.87
14,CCc1nnc2n1CCN(Cc1csc(-c3cnn(C)c3)n1)C2,103.2
15,COC(=O)N1CCN(Cc2ccccc2Cl)CC1,-12.81
16,Cn1ncc2c(NCCC34CCCN3CCC4)nc(C3CCCC3)nc21,90.62
17,CC/N=c1\nc(NCC)nc2n1C(O)(Nc1cccc(C)c1C)CS2 (configuration not stated),59.58
18,Cc1noc(C)c1CN1CC[C@H]2[C@H]1CCN2CC1CCOCC1.O=C(O)C(F)(F)F.O=C(O)C(F)(F)F,-9.429
19,CC(C)c1nnc2n1CC(CNCc1cccnc1)CC2 (configuration not stated),-38.13
20,CCC(CN1CCCC1)n1cncc1-c1cnn(-c2ccccc2)c1.Cl (configuration not stated),-7.106
21,CC1(C)CC(N(Cc2cccnc2)Cc2cccc(F)c2)CC(C)(C)N1.O=C(O)CC(O)(CC(=O)O)C(=O)O,-20.05
22,CCOCc1cnc2n1CCN(C(=O)c1cccc3c1OCCO3)C2C (configuration not stated),51.66
23,CCC(=O)N1CCC2(CC1)C(=O)N(Cc1cccnc1)CCN2C.O=C(O)C(F)(F)F.O=C(O)C(F)(F)F,-1.837
